VLA-4 inh: inhibition in a human VLA-4 binding assay; 330,000 compounds, 0.2% hits; inhibition, % (about 7 µM as worked out from the volumes in the protocol); VLA-4 expressing cells, ligand binding flow cytometry; in the data active = inhibition above about 50%
Target sequence (P13612 whole entry, looked up): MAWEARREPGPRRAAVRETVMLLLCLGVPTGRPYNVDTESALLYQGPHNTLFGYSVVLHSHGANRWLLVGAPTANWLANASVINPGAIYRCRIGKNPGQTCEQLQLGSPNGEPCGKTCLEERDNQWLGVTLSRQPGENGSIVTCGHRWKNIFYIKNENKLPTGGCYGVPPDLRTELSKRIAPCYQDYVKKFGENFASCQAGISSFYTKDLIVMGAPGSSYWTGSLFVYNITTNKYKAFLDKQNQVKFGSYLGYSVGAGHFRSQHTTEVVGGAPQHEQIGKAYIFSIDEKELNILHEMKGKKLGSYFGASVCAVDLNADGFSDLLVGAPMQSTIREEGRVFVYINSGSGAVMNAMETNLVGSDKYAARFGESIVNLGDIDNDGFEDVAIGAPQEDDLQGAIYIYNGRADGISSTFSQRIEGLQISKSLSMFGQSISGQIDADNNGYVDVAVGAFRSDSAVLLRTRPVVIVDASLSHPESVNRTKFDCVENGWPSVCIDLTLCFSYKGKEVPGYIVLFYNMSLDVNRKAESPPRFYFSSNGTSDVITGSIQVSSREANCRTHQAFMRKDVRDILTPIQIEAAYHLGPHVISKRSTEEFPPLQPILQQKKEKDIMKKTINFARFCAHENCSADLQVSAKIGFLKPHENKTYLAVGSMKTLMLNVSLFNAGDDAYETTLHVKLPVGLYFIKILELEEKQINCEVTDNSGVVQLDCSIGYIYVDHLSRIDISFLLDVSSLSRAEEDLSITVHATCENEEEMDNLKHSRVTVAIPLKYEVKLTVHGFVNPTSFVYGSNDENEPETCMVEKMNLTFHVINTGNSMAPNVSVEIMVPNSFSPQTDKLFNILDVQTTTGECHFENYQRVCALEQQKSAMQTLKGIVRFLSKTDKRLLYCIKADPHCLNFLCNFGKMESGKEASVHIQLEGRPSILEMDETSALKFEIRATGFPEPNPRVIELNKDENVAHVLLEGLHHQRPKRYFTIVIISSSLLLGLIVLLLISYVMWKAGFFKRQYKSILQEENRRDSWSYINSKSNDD
LAP4-GFP MLPCN: modulators of TOR pathway LAP4-GFP in S. cerevisiae; S. cerevisiae LAP4-GFP multiplex, flow cytometry GFP, 3 h; median GFP as percent of DMSO wells; GFP response vs DMSO, % at 10 µM; 320,000 compounds, 0.34% hits; AID 2023;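 active = GFP response vs DMSO above a set limit, about the screen mean plus 3 SD, cut at about 150% in these data; inconclusive = under 70 cell events counted for the yeast strain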
AGP1-GFP MLPCN: alters AGP1-GFP fluorescence in TOR pathway yeast screen. S. cerevisiae AGP1-GFP multiplex flow cytometry, 3 h; GFP as percent of DMSO wells. GFP response vs DMSO, % at 10 µM. 320,000 compounds, 0.02% hits. AID 2066;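 active = GFP response relative to DMSO above a set limit, near screen average plus 3 SD, cut at about 150% in these data; inconclusive = fewer than 70 cells counted for the yeast strain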;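 also: median GFP channel fluorescence of the gated AGP1 strain per well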
MEP2-GFP yeast: yeast TOR pathway MEP2-GFP modulation. GFP response vs DMSO, % at 10 µM. S. cerevisiae MEP2-GFP strain, flow cytometry GFP, 3 h; 100% = DMSO control level. 330,000 compounds, 0.51% hits;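 active = GFP response versus DMSO above a set limit, roughly screen mean plus 3 SD, cut at about 180% in these data; inconclusive = fewer than 70 cells counted for a yeast strain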;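 also: median GFP fluorescence of the barcode-gated MEP2-GFP cells per well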
CIT2 TOR yeast: yeast TOR pathway CIT2-GFP modulation. S. cerevisiae CIT2-GFP strain, flow cytometry, 3 h; 100 means same as DMSO wells. GFP response vs DMSO, % at 10 µM. 320,000 compounds, 0.065% hits. AID 2029;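 active = GFP response relative to DMSO above a set limit, near the screen mean plus 3 SD, cut at about 150% in these data; inconclusive = Fewer than 70 cells measured for a yeast strain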;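 also: ratio of well median GFP fluorescence to mean of DMSO wells on the plate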
RPL19A TOR yeast: modulators of TOR pathway RPL19A-GFP in S. cerevisiae. S. cerevisiae RPL19A-GFP strain, flow cytometry, 3 h; stronger effect = lower value. percent response vs DMSO, % at 10 µM. 330,000 compounds, 0.3% hits;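 active = percent response vs DMSO below 50%; inconclusive = fewer than 70 events counted for the yeast strain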;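 also: median channel GFP fluorescence of the barcoded RPL19A-GFP strain; ratio of sample median GFP to plate DMSO average so 100% = DMSO; lower means less RPL19A-GFP as with rapamycin TOR inhibition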
Starred values were filed as active, the others as inactive; i = inactive; u = inconclusive; x = no result given; [ ] = another dose, or the depositor's remark. A selection: hits, their analogues and other compounds. The true share with any hit is near 1.1%.

SMILES	VLA-4 inh	LAP4-GFP MLPCN	AGP1-GFP MLPCN	MEP2-GFP yeast	CIT2 TOR yeast	RPL19A TOR yeast
Cc1ccc2[nH]c3c(c2c1)CCNC3=O	1	125	98	177*	110	97
CCN(CC)S(=O)(=O)c1ccc(Cl)c(C(=O)Oc2cccnc2)c1	9	82	u	444*[may fluoresce violet]	u	43*[may fluoresce violet]
CCN(CC)c1ccc(/C=C/C(=O)c2cccnc2)cc1	50*	101	99	99	96	103
Fc1ccc(C2Nc3cccc4cccc(c34)N2)cc1	4	159*	97	202*	137	106
O=c1c2ccccc2sn1-c1ccccc1	28	110	19	224*[may fluoresce violet]	u	63
CCOc1ncccc1C(=O)OCCN1C(=O)c2ccccc2C1=O	9	107	x	495*[may fluoresce violet]	u	29*[may fluoresce violet]
O=C(ONC1=NCCCCC1)c1c(F)cccc1F	0	115	74	96	113	100
N=c1c(C(=O)NC2CCCCC2)cc2c(=O)n3ccccc3nc2n1Cc1cccnc1	-2	u	u	180*[may fluoresce violet]	u	33*[may fluoresce violet]
Cc1nc(SCC(=O)NCc2ccco2)c2c3c(sc2n1)CCCC3	5	106	39	183*[may fluoresce violet]	u	56
COc1cc(OC)c(/C=N/N2CCN(c3ccccc3OC)CC2)c(OC)c1	-1	99	101	100	101	100
COc1ccc(OCCCC(=O)Nc2nc(-c3ccccn3)cs2)cc1	-6	108	99	100	101	97
COc1cc(/C=N/Nc2nc(C)cc(=O)[nH]2)ccc1O	-15	109	98	185*	145	111
CCOc1cc(/C=C2\SC(=NC)N(C)C2=O)c(Br)cc1OC(C)=O	-7	76	u	197*[may fluoresce violet]	u	41*[may fluoresce violet]
Cc1ccc(S(=O)(=O)N2[C@@H](c3ccc4c(c3)OCO4)C(C(=O)O)=C[C@H]2C(C)(C)C)cc1	-16	97	91	85	92	90
Cc1c(C(=O)OCC(C)(C)CN(C)C)oc2ccccc12	16	85	94	97	x	98
Cc1ccc(NC(=O)COc2ccc(Br)cc2C)cc1	12	132	95	243*	96	104
CCN(CC(=O)NCCN1CCOCC1)S(=O)(=O)c1ccc(F)cc1	12	92	u	280*[may fluoresce red and violet]	u	u
CCC(C)Sc1ccc([C@H]2N[C@@](Cc3ccccc3)(C(=O)OC)[C@H]3C(=O)N(CC)C(=O)[C@@H]23)cc1 (stereo partly drawn)	0	100	84	91	92	95
CCn1nc(C)c(CNC(=O)C2CCC(=O)N(CCc3ccc(OC)cc3)C2)c1C (stereo not drawn)	-2	105	106	104	104	100
O=C(COc1ccccc1)N=C1SC2CS(=O)(=O)CC2N1c1ccc(F)cc1 (stereo not drawn)	-8	86	91	99	99	92
Cc1nnc(NC(=O)c2csc3c2CCCC3)s1	0	124	88	99	77	85
CCCc1c(C(=O)Nc2ccc(OC)cc2)cnn1-c1ccccc1	1	96	u	208*[may fluoresce violet]	u	42*[may fluoresce violet]
COc1ccc(NC(=O)CSc2nc3ccccc3c3nc4ccccc4n23)cc1	0	61	u	124	u	24*[may fluoresce violet]
COC(=O)c1ccc(NC(=O)C23CCC(C)(C(=O)O2)C3(C)C)cc1 (stereo not drawn)	-5	150*	108	95	96	97
Cc1c(C(=O)N2CCOCC2)c(S(=O)(=O)Nc2ccccc2)c(C)n1C	20	89	96	106	96	98
SMILES	VLA-4 inh	LAP4-GFP MLPCN	AGP1-GFP MLPCN	MEP2-GFP yeast	CIT2 TOR yeast	RPL19A TOR yeast
CC(NC(=O)COC(=O)CCc1nc(=O)c2ccccc2n1C)c1ccccc1 (stereo not drawn)	12	99	101	100	107	95
CC1=NN(c2nc(-c3ccccc3)cs2)C(=O)C1	-1	87	86	92	86	93
Cc1cc(Oc2nc3ccccn3c(=O)c2/C=C(\C#N)C(=O)NC2CCS(=O)(=O)C2)ccc1Cl (stereo not drawn)	0	81	13	533*[may fluoresce violet]	u	60
N#Cc1ccc(CN2CCN(C(=O)c3cc(Cl)c4c(c3)OCCO4)CC2)cc1	-8	109	102	100	94	99
C=CC1=C2C=C(C3CC3)N(CCCN(CC)CC)C=C2C(=O)C(C)(OC(=O)c2ccco2)C1=O (stereo not drawn)	8	101	109	108	99	98
CC(C)COc1nc2ccccc2nc1C(C#N)C(=O)NC1CCCCC1 (stereo not drawn)	3	88	30	307*[may fluoresce violet]	u	x
CCc1ccc2c(c1)C1(C(=O)N2)N2CCCC2C(C(=O)c2ccc3ccccc3c2)C12C(=O)Nc1ccccc12 (stereo not drawn)	17	102	99	103	92	100
Cc1ccc(N(C(=O)CCC(=O)Nc2ccccn2)C(C(=O)NC(C)C)c2ccc(F)cc2)cc1 (stereo not drawn)	-7	89	96	105	93	102
COc1ccc(/C=C/C(=O)c2cc(Br)ccc2O)cc1OC	2	128	88	112	107	93
COc1ccc(CN2CCN(c3ncccn3)CC2)c(C)c1C	-1	135	110	189*	138	89
O=C(CCc1nc2ccccc2c(=O)[nH]1)N1CCN(S(=O)(=O)c2cccc(F)c2)CC1	18	93	96	103	98	96
COc1ccccc1C(CNC(=O)C(C)Oc1ccc(Br)cc1)N1CCCC1 (stereo not drawn)	1	92	96	103	98	95
CN1C(=O)NC(c2ccccc2[N+](=O)[O-])C2=C1CCCC2=O (stereo not drawn)	-20	90	103	106	95	102
CCCCCCc1cc2cc(S(=O)(=O)c3ccc(F)cc3)c(=O)oc2cc1O	9	91	16	212*[may fluoresce violet]	u	72
Cc1cc(C(=O)CSc2nnc(-c3ccco3)o2)c(C)n1-c1ccc2c(c1)OCCO2	9	85	x	196*[may fluoresce violet]	u	60
CCc1nnc(NC(=O)c2ccc(-c3cc(C(F)(F)F)ccc3Cl)o2)s1	1	91	25	180*[may fluoresce violet]	u	64
Cn1c(N)c(S(=O)(=O)NCc2ccc(F)cc2)c(=O)n(C)c1=O	-4	104	103	99	108	101
O=C(O)c1ccc(Nc2ccc3nonc3c2[N+](=O)[O-])cc1	17	86	u	210*[may fluoresce violet]	u	49*[may fluoresce violet]
